Data reported in the supplement of paper PMC10849652.
Targets with a hit are over-represented here; the source holds about 8,800 in all. About 0.5% of all pairs of compound and target were hits.

How the values were obtained:
Experiment in all cases: log2 fold change, soluble protein after heating vs DMSO (PISA); higher = thermal stabilisation; K562 lysate, 10 uM; active = over 0.2 and 3.5 SD of the protein, either way, in both replicates (recomputed)
[1] = compound: CCCS(=O)(=O)Nc1ccc(F)c(C(=O)c2c[nH]c3ncc(-c4ccc(Cl)cc4)cc23)c1F [vemurafenib]
In short: (§1)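 To prepare the extract, K562 pellets were dounce-homogenised in PBS pH 7.4 with 1 mM MgCl2, giving crude material at 1 mg/mL protein. This was treated with 10 μM compound for 30 min, then heated in aliquots for 3 min over 48°C-58°C before pooling and addition of NP-40 to 0.5% at 4°C. Centrifugation at 21,000xg for 90 min left soluble protein in the supernatant, which TMTpro 16plex LC-MS/MS quantified with equalised channel sums. Results are log-two fold changes in thermal stability compared with solvent controls, from duplicates.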

[2] = compound: CCCS(=O)(=O)Nc1ccc(F)c(C(=O)c2c[nH]c3ncc(Cl)cc23)c1F
In short: as §1

[3] = compound: CCN(CCCOc1ccc2c(Nc3cc(CC(=O)Nc4cccc(F)c4)[nH]n3)ncnc2c1)CCOP(=O)(O)O [barasertib]
In short: as §1

[4] = compound: CC[C@@H]1C(=O)N(C)c2cnc(Nc3ccc(C(=O)NC4CCN(C)CC4)cc3OC)nc2N1C1CCCC1
In short: as §1

[5] = compound: CC[C@@H]1C(=O)N(C)c2cnc(Nc3ccc(C(=O)N[C@H]4CC[C@H](N5CCN(CC6CC6)CC5)CC4)cc3OC)nc2N1C(C)C [volasertib]
In short: as §1

[6] = compound: CCn1c(C(=O)N(C2CC2)C2CC2)cc2c3c(ncn3C)c(Nc3cc(C)n(C)n3)nc21
In short: as §1

[7] = compound: CCn1cc(-c2ccnc3[nH]c(-c4cccc(CN(C)C)c4)cc23)c(-c2ccc(NC(=O)N(C)C)cc2)n1
In short: as §1

[8] = compound: CN1CCC(CNc2ccc3ncc(-c4cccc(OC(F)(F)F)c4)n3n2)CC1
In short: as §1

[9] = compound: CN1CCN(CCOc2cc(OC3CCOCC3)c3c(Nc4c(Cl)ccc5c4OCO5)ncnc3c2)CC1 [saracatinib]
In short: as §1

[10] = compound: CN1CCN(c2nc(C3=C(c4c[nH]c5ccccc45)C(=O)NC3=O)c3ccccc3n2)CC1 [sotrastaurin]
In short: as §1

[11] = compound: CN1CC[C@H](c2c(O)cc(O)c3c(=O)cc(-c4ccccc4Cl)oc23)[C@H](O)C1 [alvocidib]
In short: as §1

[12] = compound: CN1CCc2c(c3ccccc3n2Cc2ccc(C(=O)NO)cc2)C1 [Tubastatin A]
In short: as §1

[13] = compound: CNC(=O)C1=CC=CC=C1NC2=NC(=NC=C2Cl)NC3=C(C=C(C=C3)N4CCOCC4)OC
In short: as §1

[14] = compound: CNC(=O)c1ccc(Nc2ncc(C(F)(F)F)c(NCc3nccnc3N(C)S(C)(=O)=O)n2)cc1 [defactinib]
In short: as §1

[15] = compound: CNc1nc(-c2ccc3c(N)n[nH]c3c2)cc(N2C[C@@H](C(=O)NC3CCCCC3)CC[C@H]2C)n1
In short: as §1

[16] = compound: COC(=O)N[C@@H](C)CNc1nccc(-c2cn(C(C)C)nc2-c2cc(Cl)cc(NS(C)(=O)=O)c2F)n1 [encorafenib]
In short: as §1

[17] = compound: COC(=O)[C@H](CCSC)NC(=O)C1=C(C=C(C=C1)NC[C@H](CS)N)C2=CC=CC=C2
In short: as §1

[18] = compound: COc1cc(Nc2ncc3c(n2)-c2ccc(Cl)cc2C(c2c(F)cccc2OC)=NC3)ccc1C(=O)O [alisertib]
In short: as §1

[19] = compound: COc1cc2nc(-c3cc(F)ccc3O)nc(N[C@@H]3CNC[C@H]3C(C)(C)O)c2cc1OC
In short: as §1

[20] = compound: COc1cc2ncnc(Nc3ccc(F)c(Cl)c3)c2cc1OCCCN1CCOCC1 [gefitinib]
In short: as §1

Measured: log2 fold change

TPM3 (UniProt P06753)
inactive: [1] -0.008 | [2] 0.009 | [3] -0.02 | [4] 0.043 | [5] 0.021 | [6] 0.013 | [7] 0.182 | [8] -0.062 | [9] -0.011 | [10] -0.031 | [11] 0.048 | [12] 0.049 | [13] -0.015 | [14] 0.044 | [15] -0.003 | [16] -0.048 | [17] -0.02 | [18] -0.007 | [19] 0 | [20] 0.008

TK1 (UniProt P04183)
inactive: [1] 0.022 | [2] 0.013 | [3] -0.007 | [4] 0.009 | [5] 0.031 | [6] -0.008 | [7] -0.124 | [8] 0.104 | [9] -0.002 | [10] 0.002 | [11] -0.051 | [12] 0.004 | [13] 0.006 | [14] -0.011 | [15] 0.032 | [16] -0.018 | [17] -0.025 | [18] -0.002 | [19] 0.017 | [20] 0.013

UBAP2L isoform 5 (UniProt Q14157)
UniProt Q14157, sequence (Q14157 whole entry, looked up): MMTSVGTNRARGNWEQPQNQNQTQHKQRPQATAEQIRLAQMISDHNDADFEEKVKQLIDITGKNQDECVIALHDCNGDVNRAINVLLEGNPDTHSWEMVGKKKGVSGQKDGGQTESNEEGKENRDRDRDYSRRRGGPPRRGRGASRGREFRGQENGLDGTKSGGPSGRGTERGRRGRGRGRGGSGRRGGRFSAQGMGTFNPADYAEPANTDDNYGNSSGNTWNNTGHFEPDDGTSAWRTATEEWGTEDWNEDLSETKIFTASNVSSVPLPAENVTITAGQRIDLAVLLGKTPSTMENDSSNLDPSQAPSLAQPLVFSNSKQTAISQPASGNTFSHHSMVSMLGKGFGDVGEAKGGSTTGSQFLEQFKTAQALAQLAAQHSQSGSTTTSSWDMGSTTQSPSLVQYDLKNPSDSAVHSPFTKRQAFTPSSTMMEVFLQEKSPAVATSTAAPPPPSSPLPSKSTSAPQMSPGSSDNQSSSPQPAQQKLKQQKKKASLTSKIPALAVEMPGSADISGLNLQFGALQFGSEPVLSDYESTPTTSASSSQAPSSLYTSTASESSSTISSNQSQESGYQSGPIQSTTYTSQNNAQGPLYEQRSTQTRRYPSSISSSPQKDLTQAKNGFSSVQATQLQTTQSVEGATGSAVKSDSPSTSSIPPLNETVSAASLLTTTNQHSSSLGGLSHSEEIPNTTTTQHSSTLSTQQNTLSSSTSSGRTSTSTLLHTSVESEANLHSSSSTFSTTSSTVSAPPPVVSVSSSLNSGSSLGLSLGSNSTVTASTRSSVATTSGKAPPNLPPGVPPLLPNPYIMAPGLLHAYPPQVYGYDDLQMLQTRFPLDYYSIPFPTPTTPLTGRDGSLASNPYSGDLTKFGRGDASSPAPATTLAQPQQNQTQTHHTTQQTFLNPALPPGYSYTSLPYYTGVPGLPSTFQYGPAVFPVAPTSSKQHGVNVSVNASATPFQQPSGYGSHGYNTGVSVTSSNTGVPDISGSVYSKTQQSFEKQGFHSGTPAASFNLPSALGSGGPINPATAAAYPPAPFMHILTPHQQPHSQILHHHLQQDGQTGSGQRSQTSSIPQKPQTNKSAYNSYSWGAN
inactive: [1] -0.002 | [2] 0.025 | [3] 0.013 | [4] 0.023 | [5] -0.006 | [6] 0.013 | [7] 0.028 | [8] -0.01 | [9] 0.03 | [10] -0.002 | [11] 0.019 | [12] 0.008 | [13] 0.007 | [14] 0.016 | [15] 0.038 | [16] 0.041 | [17] -0.002 | [18] 0.027 | [19] 0.022 | [20] -0.031

TCF12 isoform 3 (UniProt Q99081)
UniProt Q99081, sequence (Q99081 whole entry, looked up): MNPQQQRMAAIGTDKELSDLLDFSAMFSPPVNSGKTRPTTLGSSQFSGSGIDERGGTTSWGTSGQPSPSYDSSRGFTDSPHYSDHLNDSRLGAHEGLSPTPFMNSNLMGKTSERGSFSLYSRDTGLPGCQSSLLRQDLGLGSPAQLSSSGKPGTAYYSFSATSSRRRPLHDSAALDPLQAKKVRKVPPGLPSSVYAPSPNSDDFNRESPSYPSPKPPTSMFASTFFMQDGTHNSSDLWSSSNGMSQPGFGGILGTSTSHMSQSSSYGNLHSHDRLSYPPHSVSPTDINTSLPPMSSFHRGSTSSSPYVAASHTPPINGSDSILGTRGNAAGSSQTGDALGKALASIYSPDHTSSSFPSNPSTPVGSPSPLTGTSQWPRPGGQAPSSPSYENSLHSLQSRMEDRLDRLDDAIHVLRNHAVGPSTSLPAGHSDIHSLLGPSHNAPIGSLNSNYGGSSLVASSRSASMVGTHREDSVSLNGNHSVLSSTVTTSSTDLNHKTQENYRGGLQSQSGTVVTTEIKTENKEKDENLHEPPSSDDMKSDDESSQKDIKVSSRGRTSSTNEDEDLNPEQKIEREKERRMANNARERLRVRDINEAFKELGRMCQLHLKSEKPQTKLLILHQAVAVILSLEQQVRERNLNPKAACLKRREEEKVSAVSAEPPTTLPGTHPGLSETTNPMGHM
inactive: [1] 0.008 | [2] -0.068 | [3] -0.037 | [4] 0.034 | [5] -0.094 | [6] 0.017 | [7] -0.04 | [8] 0.079 | [9] 0.043 | [10] -0.054 | [11] -0.045 | [12] -0.129 | [13] 0.009 | [14] -0.007 | [15] -0.013 | [16] 0.039 | [17] -0.043 | [18] 0.004 | [19] -0.025 | [20] 0.028

TRNAU1AP (UniProt Q9NX07)
active: [1] -0.335
inactive: [2] 0.007 | [3] 0.059 | [4] 0.062 | [5] -0.041 | [6] 0.04 | [7] -0.264 | [8] 0.031 | [9] 0.027 | [10] -0.027 | [11] -0.059 | [12] -0.08 | [13] 0.015 | [14] -0.192 | [15] -0.039 | [16] 0.045 | [17] 0.034 | [18] 0.098 | [19] -0.007 | [20] -0.019

TSFM (UniProt P43897)
UniProt P43897, sequence (P43897 whole entry, looked up): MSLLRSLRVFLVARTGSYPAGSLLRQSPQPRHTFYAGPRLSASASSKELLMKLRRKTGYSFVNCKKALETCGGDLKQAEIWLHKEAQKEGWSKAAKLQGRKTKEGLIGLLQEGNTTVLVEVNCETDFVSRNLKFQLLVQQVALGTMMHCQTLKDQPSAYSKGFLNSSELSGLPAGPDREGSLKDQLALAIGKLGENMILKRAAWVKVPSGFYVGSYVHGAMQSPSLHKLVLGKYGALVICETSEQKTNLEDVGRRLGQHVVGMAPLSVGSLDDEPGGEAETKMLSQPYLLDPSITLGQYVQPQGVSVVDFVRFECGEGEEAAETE
inactive: [1] -0.007 | [2] 0.005 | [3] 0.031 | [4] -0.041 | [5] -0.089 | [6] 0.006 | [7] 0.081 | [8] -0.05 | [9] -0.014 | [10] -0.012 | [11] 0.036 | [12] -0.088 | [13] 0.017 | [14] 0.015 | [15] 0.01 | [16] -0.017 | [17] 0.13 | [18] -0.021 | [19] 0.017 | [20] 0.018

UBR4 (UniProt Q5T4S7)
inactive: [1] -0.003 | [2] 0.016 | [3] 0.02 | [4] -0.037 | [5] -0.03 | [6] 0.019 | [7] -0.034 | [8] -0.031 | [9] 0.01 | [10] 0.007 | [11] 0.009 | [12] -0.06 | [13] 0.006 | [14] 0.006 | [15] -0.034 | [16] 0.003 | [17] 0.018 | [18] 0.001 | [19] 0.001 | [20] -0.029

UBE4A isoform 2 (UniProt Q14139)
inactive: [1] -0.008 | [2] -0.001 | [3] -0.009 | [4] 0.003 | [5] -0.053 | [6] 0.031 | [7] -0.03 | [8] -0.081 | [9] 0.011 | [10] 0.025 | [11] 0 | [12] -0.087 | [13] 0.029 | [14] 0.011 | [15] -0.073 | [16] 0.018 | [17] -0.102 | [18] 0.018 | [19] 0.013 | [20] -0.041

UBP1 (UniProt Q9NZI7)
active: [7] 0.228
inactive: [1] -0.014 | [2] 0.117 | [3] 0.008 | [4] 0.01 | [5] -0.017 | [6] 0.007 | [8] -0.24 | [9] -0.008 | [10] -0.063 | [11] 0.049 | [12] -0.121 | [13] 0.058 | [14] 0.077 | [15] 0.002 | [16] 0.115 | [17] 0.019 | [18] 0.059 | [19] -0.011 | [20] -0.073

TUBGCP2 isoform 4 (UniProt Q9BSJ2)
UniProt Q9BSJ2, sequence (Q9BSJ2 whole entry, looked up): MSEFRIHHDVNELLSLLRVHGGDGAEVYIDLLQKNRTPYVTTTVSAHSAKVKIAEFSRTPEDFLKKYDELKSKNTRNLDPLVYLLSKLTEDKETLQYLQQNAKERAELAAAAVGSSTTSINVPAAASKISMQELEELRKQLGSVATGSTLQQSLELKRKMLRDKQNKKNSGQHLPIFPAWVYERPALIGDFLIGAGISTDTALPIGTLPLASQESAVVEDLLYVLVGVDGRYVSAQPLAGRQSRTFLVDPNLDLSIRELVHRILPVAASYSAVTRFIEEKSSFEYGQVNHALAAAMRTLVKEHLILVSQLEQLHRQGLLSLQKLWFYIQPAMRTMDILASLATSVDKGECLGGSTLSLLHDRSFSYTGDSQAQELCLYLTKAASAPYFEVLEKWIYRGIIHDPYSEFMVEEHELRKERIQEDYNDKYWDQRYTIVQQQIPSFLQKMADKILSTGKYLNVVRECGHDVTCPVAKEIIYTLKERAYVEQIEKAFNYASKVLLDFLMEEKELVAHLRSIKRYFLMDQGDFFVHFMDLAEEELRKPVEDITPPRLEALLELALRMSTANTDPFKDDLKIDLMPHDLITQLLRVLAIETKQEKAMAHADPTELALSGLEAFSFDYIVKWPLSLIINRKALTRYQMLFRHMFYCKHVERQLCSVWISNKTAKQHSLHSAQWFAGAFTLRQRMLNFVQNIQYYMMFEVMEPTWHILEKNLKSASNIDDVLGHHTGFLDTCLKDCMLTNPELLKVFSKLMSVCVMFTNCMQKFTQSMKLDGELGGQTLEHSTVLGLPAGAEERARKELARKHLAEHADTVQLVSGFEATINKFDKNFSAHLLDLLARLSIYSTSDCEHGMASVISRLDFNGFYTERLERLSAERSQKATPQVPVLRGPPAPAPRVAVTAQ
inactive: [1] 0.02 | [2] 0.01 | [3] 0.027 | [4] 0.001 | [5] -0.049 | [6] 0.021 | [7] 0.078 | [8] -0.064 | [9] -0.035 | [10] 0 | [11] -0.007 | [12] -0.008 | [13] 0.053 | [14] 0.032 | [15] 0.003 | [16] 0.045 | [17] -0.026 | [18] 0.021 | [19] 0.017 | [20] -0.018

UBE2H (UniProt P62256)
UniProt P62256, sequence (P62256 whole entry, looked up): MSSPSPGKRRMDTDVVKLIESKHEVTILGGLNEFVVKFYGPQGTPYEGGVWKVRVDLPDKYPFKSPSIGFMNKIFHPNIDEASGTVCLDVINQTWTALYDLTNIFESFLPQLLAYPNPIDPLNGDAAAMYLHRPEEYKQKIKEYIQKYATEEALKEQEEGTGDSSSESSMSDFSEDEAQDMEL
inactive: [1] -0.032 | [2] -0.013 | [3] -0.006 | [4] 0.011 | [5] 0.004 | [6] -0.055 | [7] 0.166 | [9] -0.056 | [10] -0.02 | [11] 0.11 | [12] 0.076 | [13] -0.03 | [14] 0.025 | [15] -0.061 | [16] 0.001 | [17] -0.01 | [18] 0.004 | [19] -0.029 | [20] 0.044
active: [8] -0.227

TTLL12 (UniProt Q14166)
inactive: [1] 0.016 | [2] 0.007 | [3] -0.001 | [4] -0.07 | [5] -0.07 | [6] 0.019 | [7] -0.033 | [8] 0.009 | [9] 0.004 | [10] 0.022 | [11] 0.039 | [12] -0.212 | [13] -0.003 | [14] 0.018 | [15] -0.03 | [16] -0.009 | [17] 0.032 | [18] 0 | [19] 0.003 | [20] 0.039

TMPO (UniProt P42166)
UniProt P42166, sequence (P42166 whole entry, looked up): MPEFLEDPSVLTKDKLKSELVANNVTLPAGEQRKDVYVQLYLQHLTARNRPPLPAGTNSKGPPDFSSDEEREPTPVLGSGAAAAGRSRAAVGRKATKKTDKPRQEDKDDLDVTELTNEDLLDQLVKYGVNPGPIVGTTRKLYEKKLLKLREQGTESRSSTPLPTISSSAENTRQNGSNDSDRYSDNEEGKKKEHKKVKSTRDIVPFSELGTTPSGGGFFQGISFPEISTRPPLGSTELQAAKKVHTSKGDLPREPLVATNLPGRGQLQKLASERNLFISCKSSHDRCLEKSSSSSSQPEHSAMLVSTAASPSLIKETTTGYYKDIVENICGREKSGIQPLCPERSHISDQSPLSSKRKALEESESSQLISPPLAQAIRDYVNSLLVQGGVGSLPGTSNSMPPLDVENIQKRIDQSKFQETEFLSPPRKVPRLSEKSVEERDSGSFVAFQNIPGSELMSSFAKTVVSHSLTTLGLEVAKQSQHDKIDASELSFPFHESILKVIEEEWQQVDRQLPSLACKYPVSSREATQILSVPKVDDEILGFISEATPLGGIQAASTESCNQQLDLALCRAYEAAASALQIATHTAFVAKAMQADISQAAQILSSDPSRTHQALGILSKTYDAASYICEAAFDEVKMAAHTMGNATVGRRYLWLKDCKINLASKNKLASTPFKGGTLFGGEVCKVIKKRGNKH
inactive: [1] 0.027 | [2] -0.004 | [3] 0.04 | [4] -0.041 | [5] -0.025 | [6] 0.033 | [7] 0.026 | [8] 0.003 | [9] -0.017 | [10] -0.161 | [11] -0.196 | [12] -0.145 | [13] 0.002 | [14] 0.028 | [15] -0.003 | [16] 0.011 | [17] 0.174 | [18] -0.024 | [19] 0.012 | [20] 0.011

THEMIS2 (UniProt Q5TEJ8)
UniProt Q5TEJ8, sequence (Q5TEJ8 whole entry, looked up): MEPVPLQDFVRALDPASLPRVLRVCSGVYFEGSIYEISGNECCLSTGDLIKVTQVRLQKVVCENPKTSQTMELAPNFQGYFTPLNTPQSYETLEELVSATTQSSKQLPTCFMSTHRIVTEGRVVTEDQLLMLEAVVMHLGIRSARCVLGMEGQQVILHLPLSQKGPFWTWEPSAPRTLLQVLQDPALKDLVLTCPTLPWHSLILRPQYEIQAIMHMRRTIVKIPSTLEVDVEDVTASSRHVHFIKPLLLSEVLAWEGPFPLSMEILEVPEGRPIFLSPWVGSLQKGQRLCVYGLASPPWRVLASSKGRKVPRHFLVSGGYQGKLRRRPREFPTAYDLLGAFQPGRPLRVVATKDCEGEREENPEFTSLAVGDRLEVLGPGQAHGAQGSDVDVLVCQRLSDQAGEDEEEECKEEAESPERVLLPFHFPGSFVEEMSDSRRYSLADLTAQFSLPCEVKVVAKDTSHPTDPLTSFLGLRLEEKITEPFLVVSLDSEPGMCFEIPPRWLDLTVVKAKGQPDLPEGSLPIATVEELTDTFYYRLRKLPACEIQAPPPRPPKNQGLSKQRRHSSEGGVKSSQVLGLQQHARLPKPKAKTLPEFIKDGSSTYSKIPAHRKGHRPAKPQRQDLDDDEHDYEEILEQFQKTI
inactive: [1] -0.004 | [2] 0.11 | [3] -0.052 | [4] 0.016 | [5] 0.132 | [6] 0.015 | [7] -0.019 | [8] 0.004 | [9] 0.01 | [10] -0.016 | [11] -0.036 | [12] -0.069 | [13] 0.024 | [14] 0.028 | [15] 0 | [16] -0.027 | [17] 0.023 | [18] 0.052 | [19] -0.159 | [20] 0.025

TRIM44 (UniProt Q96DX7)
UniProt Q96DX7, sequence (Q96DX7 whole entry, looked up): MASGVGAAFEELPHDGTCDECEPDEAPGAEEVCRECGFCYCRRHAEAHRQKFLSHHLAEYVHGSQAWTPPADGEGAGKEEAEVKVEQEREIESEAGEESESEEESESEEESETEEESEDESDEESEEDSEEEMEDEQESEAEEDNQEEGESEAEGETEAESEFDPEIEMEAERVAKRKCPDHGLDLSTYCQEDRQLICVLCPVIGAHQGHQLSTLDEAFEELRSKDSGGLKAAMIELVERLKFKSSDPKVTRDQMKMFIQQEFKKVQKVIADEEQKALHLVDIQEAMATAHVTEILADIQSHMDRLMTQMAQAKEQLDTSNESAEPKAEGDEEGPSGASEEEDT
inactive: [1] -0.085 | [2] 0.095 | [3] 0.066 | [4] -0.075 | [5] -0.014 | [6] 0.003 | [7] 0.146 | [8] -0.031 | [9] 0.023 | [10] 0.044 | [11] 0 | [12] -0.013 | [13] 0.057 | [14] -0.045 | [15] 0.04 | [16] -0.047 | [17] -0.034 | [18] 0.041 | [19] -0.121 | [20] 0.088

TFIP11 (UniProt Q9UBB9)
inactive: [1] 0.017 | [2] 0.025 | [3] -0.09 | [4] -0.018 | [5] -0.059 | [6] 0.048 | [7] -0.027 | [8] -0.037 | [9] 0.018 | [10] 0.027 | [11] -0.013 | [12] -0.135 | [13] 0.024 | [14] 0.061 | [15] -0.023 | [16] 0.042 | [18] 0.062 | [19] 0.013 | [20] -0.041
active: [17] 0.381
